Shiga toxin inh: blocks Shiga toxin action in Vero cells; Vero cells, Shiga toxin protein synthesis inhibition reporter; inhibition, % at 38.7 µM; 290,000 tested, 9.2% active; AID 2315; in the data active = inhibition mostly above about 28%, no sharp cut-off; inactive = mostly below about 43%; also: 0% is about no effect
Pf growth 96h: P. falciparum growth inhibition at 96 hours; P. falciparum luciferase reporter growth, 96 h; 320,000 tested, 6.9% active; Potency, µM (highest dose often 28.7 µM), for inactives: at the top dose activity change, negative = inhibition, hits mostly inhibitors; also: potency is read from the fitted curve at half-maximal effect; % is scaled to controls: 0 for no effect and ±100 for the full control effect
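Two parasite generations (96 h, 37 C, 5% CO2) of compound exposure in infected erythrocytes (0.05% parasitemia, 2% hematocrit). Luciferase-reporter P. falciparum; decreased luminescence indicates inhibited growth, aimed at apicoplast-acting delayed death.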
Cycloheximide cs: affects cycloheximide protein synthesis inhibition readout, counter-screen. 300,000 tested, 12% active. cell reporter, cycloheximide protein synthesis inhibition counterscreen. max response, %; in the data active = max response mostly above about 13%, no sharp cut-off; inactive = mostly below about 14%; also: read at 38.3 µM for the half of the compounds with a filed dose; 0% is about no effect
Pf growth 48h: P. falciparum growth inhibition at 48 hours (one generation); P. falciparum luciferase growth in erythrocytes, 48 h; Potency, µM (highest dose often 28.7 µM), inactives show at the top dose activity change, negative = inhibition, most hits filed as inhibitors; 310,000 tested, 5.9% active; also: potency is read from the fitted curve at half-maximal effect; % is scaled to controls: 0 for no effect and ±100 for the full control effect
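Read-out is firefly luciferase luminescence from an integrated reporter in P. falciparum, so falling signal marks reduced parasite growth. Infected erythrocytes were at 2% hematocrit and 0.1% parasitemia (final) in Albumax-supplemented RPMI 1640.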
Starred values were filed as active, the others as inactive; ? = inconclusive; · = no result given; [ ] = another dose, or the depositor's remark. Sampled rows, rich in hits. Any-hit rate of the full collection: about 21%. Unless noted, calls follow the shape of the dose curve; as a rule, active = well fitted inhibition curve with a large enough effect; inconclusive = small, poorly fitted or top-dose-only effect, or another doubt; inactive = no such curve, though single readings can be large or run the other way.

SMILES | Shiga toxin inh | Pf growth 96h | Cycloheximide cs | Pf growth 48h
COc1ccccc1NS(=O)(=O)c1ccc2oc(N)nc2c1 | 2 | 10% | -1 | -16%
C[C@@]12CCC=C[C@H]1[C@H](c1ccc(C(F)(F)F)cc1)N(Cc1ccccc1)C2=O | -3 | 10µM* | -4 | ?
CCCCOc1ccc(N2C(N)=NC(N)=NC23CCCCC3)cc1 | 8 | ? | -2 | 10µM*
Cc1cc(NS(=O)(=O)c2ccc(NC(=S)Nc3ccc(Cl)cc3C)cc2)no1 | 7 | 0% | -2 | 20%
Cc1ccc(S(=O)(=O)NC(=O)Nc2ccc(F)cc2)cc1 | -3 | ? | 7 | -7%
NC(=O)c1cc(S(=O)(=O)NCc2ccccc2)cs1 | -12 | 53% | -2 | 16%
COc1ccnc(NCc2ccc(Cl)cc2)c1C#N | 56* | 42% | 27* | 36%
CCOC(=O)/C(Sc1nc(-c2ccccc2)cc(-c2ccccc2)c1C#N)=C(\C)O | -6 | 23% | -5 | -2%[0.00184 µM]
NC(=O)c1cc(S(=O)(=O)N2CC=C(c3ccccc3)CC2)cs1 | -6 | 6% | -4 | -5%
CCC(=O)Nc1ccc2oc(-c3ccccc3Br)nc2c1 | 122* | -6% | 49* | 36%
CCC(C)[C@H](NC(=O)C1CCN(C(=O)[C@H](Cc2ccccc2)NS(=O)(=O)c2ccc(C)cc2)CC1)C(=O)O (stereo partly specified) | -3 | -11% | -2 | -20%
CCOc1ccc(-n2c(=O)c3sccc3n(CC(=O)Nc3cccc(OC)c3)c2=O)cc1 | -3 | 110% | 4 | -26%
Cc1cccc2[nH]c(CN(C)C(=O)CC3C(=O)NCCN3CC(C)(C)C)nc12 (stereo unspecified) | 10 | 5% | -3 | ?
Cn1cccc1C(=O)OCC(=O)N1c2ccccc2NC(=O)C1(C)C | -13 | -22% | -3 | 3%
Cc1nc(N)sc1-c1csc(N(C)c2ccc(O)cc2)n1 | 66* | 21% | 23* | 49%
COc1cccc(C(=O)N/N=C/C(Br)=C/c2ccccc2)c1 | 114* | -19% | 52* | 13µM*
O=C(NCCCN1CCOCC1)c1nn(-c2ccccc2)c(=O)c2ccccc12 | · | -12% | · | 83%
O=C(Nc1ccc(Cl)c(Cl)c1)c1ccc(Cn2c(=O)[nH]c3ccsc3c2=O)cc1 | -13 | ? | -1 | 19%
Cc1nc2sc(-c3ccccc3)cc2c(=O)[nH]1 | 40 | 131% | 19* | ·
CC(NC(=O)c1ccccc1Cl)C(=O)N1CCN(Cc2ccc3c(c2)OCO3)CC1 (stereo unspecified) | · | -6% | · | 5%
C[C@H](NC(=O)C1CCN(S(=O)(=O)c2ccccc2)CC1)C(=O)NCc1ccc(F)cc1 | -5 | ? | 14 | 9%
COc1ccc(N2CCN(c3cc(C)nc4ccc(OC)cc34)CC2)cc1 | -12 | ? | -8 | 13µM*
O=C(c1ccccc1[N+](=O)[O-])N(CCc1ccccc1)Cc1ccccc1 | -8 | ? | 5 | -7%
COc1ccc(NC(=O)COC(=O)c2c3c(nc4ccccc24)CCCC3)cc1 | 25 | ? | 4 | ?
COC(=O)[C@@]12CCCCN1[C@H](c1ccc(-c3ccc(C(C)=O)cc3)cc1)[C@H]1C(=O)N(C)C(=O)[C@H]12 | · | -8% | · | ?
SMILES | Shiga toxin inh | Pf growth 96h | Cycloheximide cs | Pf growth 48h
CCOC(=O)CC(=O)CSc1n[nH]c(=O)[nH]c1=O | 3 | 21% | 2 | 4%
CCC(C)(C)NC(=O)C(c1ccncc1)N(C(=O)Cn1nnc2ccccc21)c1cc2c(cc1C(C)=O)OCO2 (stereo unspecified) | 11 | 13% | -1 | ?
Cc1ccc(-n2cc(C(C)(C)C)[nH]c2=S)cc1 | 18 | 18% | 29 | ?
COc1ccc(C(=O)COC(=O)Cn2[nH]c(=O)c3ccccc3c2=O)c(OC)c1 | · | 20% | · | -17%
CSc1ccccc1-c1nnc(-c2ccc(Cl)c(Cl)c2)o1 | 5 | ? | 19 | 37%
CCCCCn1nc(C)c(/C=N/NC(=O)c2ccoc2C)c1C | 68* | -28% | 40* | 37%
COc1cccc(NC(=O)c2ccc(NC(=O)C(C)C)cc2)c1 | 52* | 176% | 23* | 117%
Cc1ccccc1COc1ccc(/C=N/NC(=O)c2nnn(-c3nonc3N)c2CN2CCC(C)CC2)cc1 | 24 | ? | 21* | ?
CC(=O)c1ccc(S(=O)(=O)N2CCCc3ccccc32)cc1 | 27 | ? | 11* | 10%
CCOC(=O)CCc1cc(F)c(S(=O)(=O)N2CCN(S(=O)(=O)c3ccc4c(c3)OCCO4)CC2)cc1F | -7 | · | -4 | ·
CN(C(=O)COC(=O)COc1ccc(Cl)cc1)C1CCCCC1 | -11 | -15% | -4 | 4%
c1ccc(-n2cnnn2)cc1 | · | -16% | · | -9%
Cc1ccc(C(=O)CC(=O)COc2ccc(Cl)cc2)cc1 | 27 | 151% | 18* | ?
COc1cc(-c2nc(-c3ccccc3)c(-c3cccs3)[nH]2)cc(OC)c1O | 9 | 1.9µM* | 7 | ·
CC(=O)NCCC(=O)Nc1nc(-c2c[nH]c3ccccc23)cs1 | 24 | 21% | -3 | 19%
CCOC(=O)C1CCCN(CC(=O)Nc2ccc(C(=O)Nc3ccccc3OC)cc2)C1 (stereo unspecified) | · | ? | · | 12µM*
O=C(NN=C1CCN(Cc2ccccc2)CC1)c1cc(Br)ccc1O | 18 | 1.9µM* | 4 | 45%
CCc1nnc(NS(=O)(=O)c2ccc(NC(=O)c3ccccc3O)cc2)s1 | -4 | -48% | -7 | 3%
O=C(CCC1CCCCC1)Nc1ccccc1C(=O)N1CCOCC1 | 11 | -13% | 1 | 0%
Cc1cccc(/C=C(\c2nc3ccccc3[nH]2)S(=O)(=O)c2ccccc2)c1 | -6 | ? | -4 | 3.7µM*
Cc1nn(S(=O)(=O)c2ccccc2)c(C)c1S(=O)(=O)N1CCC(C)CC1 | 10 | 17% | -1 | 28%
CCOc1ccc(N2C(=O)CC(N3CCN(c4ccc(Cl)cc4)CC3)C2=O)cc1 (stereo unspecified) | -18 | 3.3µM* | 2 | 1%
O=C(/C=C/c1ccc(F)cc1)NC(=S)Nc1ccccc1 | 34* | 14% | 13 | 22%
Cc1cccc(C(C(=O)NC2CCCCC2)N(C(=O)c2csnn2)C2CC2)c1 (stereo unspecified) | 11 | -12% | -3 | 0%
O=C(CCCC(=O)Nc1ccc(Br)cc1)N/N=C/c1ccccc1 | 7 | 23% | -2 | 31%
SMILES | Shiga toxin inh | Pf growth 96h | Cycloheximide cs | Pf growth 48h
CN(C)S(=O)(=O)c1cc(C(=O)OCCn2cnc3c2c(=O)n(C)c(=O)n3C)ccc1Cl | -10 | -17% | 6 | ?
Cn1c(-c2cccc(Br)c2)cnc1NCc1cccnc1 | -8 | ? | 5 | -14%
O=C(CCc1nnc(CCc2ccccc2)o1)N1CCCC1c1nccs1 (stereo unspecified) | 25 | 13µM* | 16* | 0%
COc1ccc(NC(=O)C(Cl)=C(Cl)Cl)cn1 | 16 | ? | 23* | ?
COc1cc(CNCCc2ccccc2)ccc1OCC(N)=O | -10 | 9% | 1 | -3%
C/C(Cn1nnc([N+](=O)[O-])n1)=N\NC(=O)c1ccc(O)cc1O | 72* | ? | 69* | -3%
CC(C)CC(C(=O)NC(C)(C)C)N(Cc1cccs1)C(=O)c1snc(C(N)=O)c1N (stereo unspecified) | 47* | 21% | 49* | -16%
N#CCCN(Cc1cccnc1)C(=S)Nc1ccccc1Cl | -11 | -19% | -7 | 4%

Bioassay records as filed in PubChem BioAssay.
